Laboratory results: ChEMBL document CHEMBL1961873, “Compounds: GSK PKIS; Assays: Nanosyn kinase panel” (2012)

Columns and labels:
[1] = molecular target: Mast/stem cell growth factor receptor Kit (Homo sapiens) (UniProt P10721); conditions: at 1 µM
[2] = tested on: Mast/stem cell growth factor receptor Kit (Homo sapiens), P10721 [D816V]; conditions: at 0.1 µM
[3] = tested on: Mast/stem cell growth factor receptor Kit (Homo sapiens), P10721 [D816V]; conditions: at 1 µM
[4] = tested on: Mast/stem cell growth factor receptor Kit (Homo sapiens), P10721 [T670I]; conditions: at 0.1 µM
Sequence of Mast/stem cell growth factor receptor Kit (Homo sapiens), P10721 [T670I] (P10721 whole entry T670I): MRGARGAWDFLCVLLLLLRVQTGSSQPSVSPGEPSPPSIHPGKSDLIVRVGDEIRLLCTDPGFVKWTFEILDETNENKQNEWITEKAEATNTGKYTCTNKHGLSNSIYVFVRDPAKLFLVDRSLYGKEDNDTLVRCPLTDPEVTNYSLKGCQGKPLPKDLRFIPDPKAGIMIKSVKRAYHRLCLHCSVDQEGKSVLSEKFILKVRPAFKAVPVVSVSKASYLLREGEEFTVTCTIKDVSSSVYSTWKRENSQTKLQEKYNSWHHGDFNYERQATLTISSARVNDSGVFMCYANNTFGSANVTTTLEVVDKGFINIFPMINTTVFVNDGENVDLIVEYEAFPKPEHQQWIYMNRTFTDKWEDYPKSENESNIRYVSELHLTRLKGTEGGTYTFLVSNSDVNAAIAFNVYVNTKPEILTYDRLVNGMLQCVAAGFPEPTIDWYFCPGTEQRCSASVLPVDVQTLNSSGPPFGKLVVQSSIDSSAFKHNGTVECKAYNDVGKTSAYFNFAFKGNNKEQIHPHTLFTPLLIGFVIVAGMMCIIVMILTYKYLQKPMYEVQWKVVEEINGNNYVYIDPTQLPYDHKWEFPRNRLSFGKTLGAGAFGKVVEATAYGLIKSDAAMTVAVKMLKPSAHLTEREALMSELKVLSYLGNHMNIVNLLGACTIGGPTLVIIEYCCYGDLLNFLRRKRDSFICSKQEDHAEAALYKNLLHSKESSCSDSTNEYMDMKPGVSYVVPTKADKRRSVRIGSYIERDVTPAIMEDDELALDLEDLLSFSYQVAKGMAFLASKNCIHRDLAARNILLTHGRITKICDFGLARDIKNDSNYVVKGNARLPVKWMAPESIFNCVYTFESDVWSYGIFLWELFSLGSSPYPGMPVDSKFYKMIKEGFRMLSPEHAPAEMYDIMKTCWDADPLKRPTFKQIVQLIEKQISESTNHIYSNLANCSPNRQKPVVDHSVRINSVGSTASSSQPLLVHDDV

[5] = tested on: Mast/stem cell growth factor receptor Kit (Homo sapiens), P10721 [T670I]; conditions: at 1 µM
[6] = tested on: Mast/stem cell growth factor receptor Kit (Homo sapiens), P10721 [V560G]; conditions: at 0.1 µM
Sequence of Mast/stem cell growth factor receptor Kit (Homo sapiens), P10721 [V560G] (P10721 whole entry V560G): as the sequence (P10721 whole entry T670I) above, with V560G, I670T counted along it

[7] = tested on: Mast/stem cell growth factor receptor Kit (Homo sapiens), P10721 [V560G]; conditions: at 1 µM
[8] = molecular target: Tyrosine-protein kinase Lck (Homo sapiens) (UniProt P06239); conditions: at 0.1 µM
Sequence of Tyrosine-protein kinase Lck (Homo sapiens) (P06239 2-509 limits assumed): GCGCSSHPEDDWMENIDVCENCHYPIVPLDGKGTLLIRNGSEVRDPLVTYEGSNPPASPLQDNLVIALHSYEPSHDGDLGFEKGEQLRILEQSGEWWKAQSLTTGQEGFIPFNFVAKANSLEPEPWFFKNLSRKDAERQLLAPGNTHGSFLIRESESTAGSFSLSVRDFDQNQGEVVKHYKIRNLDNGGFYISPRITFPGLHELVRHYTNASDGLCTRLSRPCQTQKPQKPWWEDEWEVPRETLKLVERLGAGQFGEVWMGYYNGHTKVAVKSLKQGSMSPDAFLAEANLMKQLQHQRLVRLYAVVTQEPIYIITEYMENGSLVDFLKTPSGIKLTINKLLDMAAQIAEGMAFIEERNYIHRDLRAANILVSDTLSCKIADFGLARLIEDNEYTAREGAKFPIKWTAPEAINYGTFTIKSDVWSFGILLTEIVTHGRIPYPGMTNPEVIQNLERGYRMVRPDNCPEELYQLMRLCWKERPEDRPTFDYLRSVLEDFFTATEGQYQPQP

[9] = molecular target: Tyrosine-protein kinase Lck (Homo sapiens) (UniProt P06239); conditions: at 1 µM
[10] = molecular target: Leukocyte tyrosine kinase receptor (Homo sapiens) (UniProt P29376); conditions: at 0.1 µM
Sequence of Leukocyte tyrosine kinase receptor (Homo sapiens) (P29376 whole entry): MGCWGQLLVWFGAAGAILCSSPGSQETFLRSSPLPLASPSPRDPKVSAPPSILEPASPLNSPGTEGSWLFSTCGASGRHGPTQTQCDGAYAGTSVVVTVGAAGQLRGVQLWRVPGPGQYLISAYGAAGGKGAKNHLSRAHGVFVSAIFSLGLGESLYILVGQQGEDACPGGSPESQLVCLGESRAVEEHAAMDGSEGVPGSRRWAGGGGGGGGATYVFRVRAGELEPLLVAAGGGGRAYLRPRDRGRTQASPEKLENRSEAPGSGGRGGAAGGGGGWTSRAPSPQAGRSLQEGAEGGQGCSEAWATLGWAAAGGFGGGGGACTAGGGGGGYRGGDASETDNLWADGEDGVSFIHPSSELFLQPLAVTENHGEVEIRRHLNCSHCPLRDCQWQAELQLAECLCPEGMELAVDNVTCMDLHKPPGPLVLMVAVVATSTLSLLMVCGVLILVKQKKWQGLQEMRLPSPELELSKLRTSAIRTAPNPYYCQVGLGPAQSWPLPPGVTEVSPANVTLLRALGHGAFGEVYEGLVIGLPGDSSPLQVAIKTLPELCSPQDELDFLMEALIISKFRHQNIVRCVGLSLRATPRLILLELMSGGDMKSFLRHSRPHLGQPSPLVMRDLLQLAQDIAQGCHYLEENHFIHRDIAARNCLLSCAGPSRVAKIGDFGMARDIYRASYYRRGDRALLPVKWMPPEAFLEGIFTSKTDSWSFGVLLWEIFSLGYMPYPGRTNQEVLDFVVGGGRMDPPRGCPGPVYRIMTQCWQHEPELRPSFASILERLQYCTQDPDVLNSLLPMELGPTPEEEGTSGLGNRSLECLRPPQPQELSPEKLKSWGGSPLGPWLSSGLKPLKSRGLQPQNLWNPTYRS

Sequence of Mast/stem cell growth factor receptor Kit (Homo sapiens), P10721 [D816V] (P10721 whole entry D816V): as the sequence (P10721 whole entry T670I) above, with I670T, D816V counted along it
Sequence of Mast/stem cell growth factor receptor Kit (Homo sapiens) (P10721 whole entry): as the sequence (P10721 whole entry T670I) above, with I670T counted along it

`Nc1nonc1-c1nc2cnccc2n1C1CCCCC1` showed an inhibition [1] of 20.6%, an inhibition [2] of -4.78% and an inhibition [3] of -1.9%. The inhibition [4] was -2.27%, the inhibition [5] was 13.3% and the inhibition [6] was 1.39%. It also gave an inhibition [7] of 3.23%, an inhibition [8] of -0.24% and an inhibition [9] of 0.51%. It also gave an inhibition [10] of -0.53%.

Work on `COc1cccc(-n2ncc3c(N/N=C/c4ccncc4)ncnc32)c1` yielded an inhibition [1] of 57.2%, an inhibition [2] of 2.45% and an inhibition [3] of 12.7%. It also gave an inhibition [4] of 9.47%, an inhibition [5] of 46.9% and an inhibition [6] of 0.93%. It also gave an inhibition [7] of 10.7%, an inhibition [8] of 41.1% and an inhibition [9] of 84%. The inhibition [10] was 4.93%.

`CCn1c(-c2nonc2N)nc2c(C#CC(C)(C)O)ncc(OC[C@@H]3CCCN3)c21` gave an inhibition [1] of -2.57%, an inhibition [2] of -1.62% and an inhibition [3] of 4.32%. The inhibition [4] was -1.38%, the inhibition [5] was 1.32% and the inhibition [6] was 0.39%. It also gave an inhibition [7] of -1.89%, an inhibition [8] of 1.21% and an inhibition [9] of 3.66%. For the same compound, the inhibition [10] was 0.71%.

`COc1cc(C=NNc2ncnc3c2cnn3Cc2ccccc2)ccc1O` gave an inhibition [1] of -1.55%, an inhibition [2] of -5.85% and an inhibition [3] of 0.6%. For the same compound, the inhibition [4] was -3.69%, the inhibition [5] was -2.85% and the inhibition [6] was 1.99%. The inhibition [7] was 3.94%, the inhibition [8] was 13.2% and the inhibition [9] was 14.2%. It also gave an inhibition [10] of -2.98%.

`COc1cc2c(cc1Nc1nc(Nc3ccsc3C(N)=O)c3cc[nH]c3n1)N(C(=O)CN(C)C)CCC2` gave an inhibition [2] of 0.61%, an inhibition [3] of 2.53% and an inhibition [4] of -0.99%. For the same compound, the inhibition [5] was 3.92%, the inhibition [6] was 1.1% and the inhibition [7] was 8.54%. The inhibition [8] was 2.58%, the inhibition [9] was 6.92% and the inhibition [10] was 93.8%.

Work on `COc1cccc(COc2cc(-n3cnc4ccccc43)sc2C(N)=O)c1` yielded an inhibition [1] of -3.97%, an inhibition [2] of -0.07% and an inhibition [3] of -0.97%. For the same compound, the inhibition [4] was -0.12%, the inhibition [5] was -0.76% and the inhibition [6] was -2.2%. It also gave an inhibition [7] of -2.16%, an inhibition [8] of 0.12% and an inhibition [9] of -0.7%. It also gave an inhibition [10] of 0.36%.

With `CCn1c(-c2nonc2N)nc2c(C#CCN)ncc(OCCCN)c21` the inhibition [1] was 3.33%, the inhibition [2] was -3.56% and the inhibition [3] was 3.48%. It also gave an inhibition [4] of -1.86%, an inhibition [5] of 2.2% and an inhibition [6] of 1.17%. The inhibition [7] was 2.93%, the inhibition [8] was 1.94% and the inhibition [9] was 0.46%. The inhibition [10] was -1.04%.

Compound `Cc1cc(-c2ccco2)cc(C)c1/C=C/c1cncc(-c2nn[nH]n2)c1` has an inhibition [1] of 0.94%, an inhibition [2] of -2.81% and an inhibition [3] of -2.99%. For the same compound, the inhibition [4] was 1.44%, the inhibition [5] was 0.51% and the inhibition [6] was 1.15%. The inhibition [7] was 3.87%, the inhibition [8] was 1.77% and the inhibition [9] was 4.38%. It also gave an inhibition [10] of 1.51%.

`NC(=O)c1sc(-n2cnc3cc(C(F)(F)F)ccc32)cc1OCc1ccccc1Br` showed an inhibition [1] of 1.77%, an inhibition [2] of -1.89% and an inhibition [3] of -0.03%. For the same compound, the inhibition [4] was 0.92%, the inhibition [5] was 0.92% and the inhibition [6] was 0.44%. For the same compound, the inhibition [7] was -1.3%, the inhibition [8] was 1.84% and the inhibition [9] was 4.62%. For the same compound, the inhibition [10] was 1.94%.

`NS(=O)(=O)c1ccc(-c2ccc3c(NC(=O)C4CC4)n[nH]c3c2)cc1` was tested, and the inhibition [1] was 1.91%, the inhibition [2] was 3.57% and the inhibition [3] was 0.9%. For the same compound, the inhibition [4] was 4.28%, the inhibition [5] was 4.13% and the inhibition [6] was 2.1%. It also gave an inhibition [7] of -1.99%, an inhibition [8] of 2.8% and an inhibition [9] of 4.43%. For the same compound, the inhibition [10] was 1.17%.

Work on `CCn1c(-c2nonc2N)nc2c(C#CC(C)(C)O)nc(O[C@@H](CN)c3ccccc3)cc21` yielded an inhibition [1] of 2.69%, an inhibition [2] of 0.72% and an inhibition [3] of 34.2%. It also gave an inhibition [4] of -0.51%, an inhibition [5] of 10.4% and an inhibition [6] of 3.42%. For the same compound, the inhibition [7] was 3.54%, the inhibition [8] was 0.41% and the inhibition [9] was 4.58%. It also gave an inhibition [10] of 35.4%.

With `CCn1c(-c2nonc2N)nc2c(C#CC(C)(C)O)ncc(OCC3CCNCC3)c21` the inhibition [1] was 8.48%, the inhibition [2] was 3.82% and the inhibition [3] was 5.6%. The inhibition [4] was 1.76%, the inhibition [5] was 4.21% and the inhibition [6] was 3.17%. It also gave an inhibition [7] of 3.26%, an inhibition [8] of -3.71% and an inhibition [9] of -1.12%. It also gave an inhibition [10] of 2.4%.

Work on `NS(=O)(=O)c1ccc(N/C=C2\C(=O)Nc3ccc4ncsc4c32)cc1` yielded an inhibition [1] of 90%, an inhibition [2] of 0.89% and an inhibition [3] of 14.5%. The inhibition [4] was 12.1%, the inhibition [5] was 58.9% and the inhibition [6] was 0.83%. It also gave an inhibition [7] of 20.2%, an inhibition [8] of 4.26% and an inhibition [9] of 13.2%. For the same compound, the inhibition [10] was 5.19%.

In the case of `Fc1ccc(-c2ncn(C3CCNCC3)c2-c2ccnc(Oc3ccccc3)n2)cc1`, the inhibition [1] is reported as 1.46%, the inhibition [2] is reported as 0.53% and the inhibition [3] is reported as 4.38%. It also gave an inhibition [4] of 0.68%, an inhibition [5] of 2.08% and an inhibition [6] of 3.13%. For the same compound, the inhibition [7] was 1.77%, the inhibition [8] was -2.11% and the inhibition [9] was -2.53%. For the same compound, the inhibition [10] was 0.54%.
